Assay results from PubChem BioAssay (NCI).
“And” between values parts separate entries of the source, which are not always exact repeats. Equal values may be shown once. This is part of a sample that, as a whole, favours compounds with a hit. Of some 83,000 tested, about 20% had one in any assay.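 Values shown are percent growth following 48 h exposure of cells in 96-well plates to a single concentration of compound; below 10 was considered active.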 Unmarked numbers belong to inactive results. The source made the active and inactive calls.

What follows are compounds tested on SR leukemia (assay: NCI-60 one-dose screen, 48 h (100 = growth as untreated, 0 = no growth, -100 = all killed)). Settings: 10 µM unless noted.
O=C(CSc1nnc(-c2ccc(-c3nc4ccc(Cl)cc4[nH]3)cc2)o1)Nc1ccccc1 showed a growth of 10.9%.
Cc1cccc(NCC(=O)N2CCN(c3ncnc4c3cnn4-c3ccccc3)CC2)c1 gave a growth of 22.7%.
With CS(=O)(=O)c1ccc(-n2nc(C(=O)NCc3ccccc3)cc2-c2ccc(Cl)cc2)cc1 the growth was 76.7%.
For CS(=O)(=O)Nc1cccc(-n2c(COc3ccc(OC(F)(F)F)cc3)nc3ccccc32)c1, the growth was 68.3% and 83.2%.
For O=C(CSc1nc2sc3c(c2c(=O)n1-c1ccc(Cl)cc1)CCCC3)NNC(=O)c1ccc(Br)cc1, the growth was 34.4%.
For O=C(c1ccc(Cl)cc1)C1[C@H](c2ccccc2Cl)[C@@H](c2ccccc2)NC12C(=O)Nc1ccccc12 (some centres not stated), the growth was -41% (active).
With N#CC1=C(c2ccco2)Nc2c(c(-c3ccccc3)nn2-c2ccccc2)C12C(=O)Nc1ccc(Cl)cc12 (configuration not stated) the growth was -2.37% (active).
For c1ccc(CSc2nnc(-c3ccc4nc(-c5ccccc5)[nH]c4c3)o2)cc1, the growth was 63.6%.
With O=C(CSc1nnc(-c2ccc(-c3nc4ccccc4[nH]3)cc2)o1)Nc1ccccc1 the growth was 34.1%.
CCCCCCCCCCCCCCCCCC(=O)Nc1ccc(OC)cc1 gave a growth of 97.7%.
In the case of Nc1nn2c(-c3cc4ccccc4oc3=O)ccnc2c1N=Nc1ccccc1, the growth was 59.1%.
Compound O=C1NC(=S)/C(=C/c2cn(-c3ccccc3)nc2-c2ccccc2)S1 has a growth of 83.4%.
In the case of CC(Nc1ncnc2ccc(-c3ccc4oc(N)nc4c3)cc12)c1ccccc1 (configuration not stated), the growth was -53.7% (active).
For O=C(N/N=C/c1ccsc1)c1[nH]c2ccc(Br)cc2c1-c1ccccc1, the growth was 2.42% (active).

These compounds were tested on RPMI-8226 leukemia in the same assay as above. Settings: 1 µM.
Work on CC/C(=C(\c1ccc(O)cc1)c1ccc(OCCN(C)C(=O)CCOCCNC(=O)c2ccc3c(c2)CN([C@@H]2CCC(=O)NC2=O)C3=O)cc1)c1ccccc1 yielded a growth of 99.1%.
CC/C(=C(/c1ccc(O)cc1)c1ccc(OCCN(C)C(=O)COCCOCCNC(=O)c2ccc3c(c2)CN([C@@H]2CCC(=O)NC2=O)C3=O)cc1)c1ccccc1 gave a growth of 99.6%.
Compound CC/C(=C(\c1ccc(O)cc1)c1ccc(OCCNC)cc1)c1ccccc1 has a growth of 100%.

Same assay, conditions: 10 µM
Work on CC/C(=C(\c1ccc(O)cc1)c1ccc(OCCN(C)C(=O)CCOCCNC(=O)c2ccc3c(c2)CN([C@@H]2CCC(=O)NC2=O)C3=O)cc1)c1ccccc1 yielded a growth of 93.9%.
For CC/C(=C(/c1ccc(O)cc1)c1ccc(OCCN(C)C(=O)COCCOCCNC(=O)c2ccc3c(c2)CN([C@@H]2CCC(=O)NC2=O)C3=O)cc1)c1ccccc1, the growth was 78.5%.
CC/C(=C(\c1ccc(O)cc1)c1ccc(OCCNC)cc1)c1ccccc1 gave a growth of 86.1%.

Same assay, conditions: 10 µM unless noted
Work on COc1ccc([C@H]2C(C(=O)c3ccc(Cl)cc3)C3(N[C@@H]2c2ccccc2)C(=O)Nc2ccccc23)cc1 (some centres not stated) yielded a growth of 10.4%.
With CC1=C(C(=O)OC(C)C)C(c2ccc(O)cc2)NC(=O)N1 (configuration not stated) the growth was 98.9%.
With CC(C)(C)OC(=O)N1CCC2(CC1)Oc1ccccc1[C@H]1CC(c3ccc(Br)cc3)=NN12 the growth was 56.2%.
In the case of O=C1NC(=NC23CC4CC(CC(C4)C2)C3)N/C1=C\c1ccc2ncccc2c1, the growth was -31.1% (active).
With O=C(c1ccc(O)cc1)C1[C@H](c2ccccc2Br)[C@@H](c2ccccc2)NC12C(=O)Nc1ccccc12 (some centres not stated) the growth was 31.4%.

What follows are compounds tested on OVCAR-8 ovarian in the same assay as above. Settings: 1 µM.
CC/C(=C(\c1ccc(O)cc1)c1ccc(OCCN(C)C(=O)COCCNC(=O)Cc2ccc3c(c2)CN([C@@H]2CCC(=O)NC2=O)C3=O)cc1)c1ccccc1 was tested, and the growth was 67.7%.
CC/C(=C(\c1ccc(O)cc1)c1ccc(OCCN(C)C(=O)CCOCCNC(=O)c2ccc3c(c2)CN([C@@H]2CCC(=O)NC2=O)C3=O)cc1)c1ccccc1 gave a growth of 103%.
CC/C(=C(/c1ccc(O)cc1)c1ccc(OCCN(C)C(=O)CCOCCNC(=O)Cc2ccc3c(c2)CN([C@@H]2CCC(=O)NC2=O)C3=O)cc1)c1ccccc1 showed a growth of 87.8%.
CC/C(=C(/c1ccc(O)cc1)c1ccc(OCCN(C)C(=O)COCCOCCNC(=O)c2ccc3c(c2)CN([C@@H]2CCC(=O)NC2=O)C3=O)cc1)c1ccccc1 gave a growth of 102%.
With CC/C(=C(\c1ccc(O)cc1)c1ccc(OCCNC)cc1)c1ccccc1 the growth was 104%.
For CC/C(=C(/c1ccc(O)cc1)c1ccc(OCCN(C)C(=O)COCCOCCNC(=O)Cc2ccc3c(c2)CN([C@@H]2CCC(=O)NC2=O)C3=O)cc1)c1ccccc1, the growth was 93.9%.

Same assay, conditions: 10 µM
CC/C(=C(\c1ccc(O)cc1)c1ccc(OCCN(C)C(=O)COCCNC(=O)Cc2ccc3c(c2)CN([C@@H]2CCC(=O)NC2=O)C3=O)cc1)c1ccccc1 showed a growth of 15.1%.
For CC/C(=C(\c1ccc(O)cc1)c1ccc(OCCN(C)C(=O)CCOCCNC(=O)c2ccc3c(c2)CN([C@@H]2CCC(=O)NC2=O)C3=O)cc1)c1ccccc1, the growth was 77.6%.
CC/C(=C(/c1ccc(O)cc1)c1ccc(OCCN(C)C(=O)CCOCCNC(=O)Cc2ccc3c(c2)CN([C@@H]2CCC(=O)NC2=O)C3=O)cc1)c1ccccc1 showed a growth of 34.7%.
For CC/C(=C(/c1ccc(O)cc1)c1ccc(OCCN(C)C(=O)COCCOCCNC(=O)c2ccc3c(c2)CN([C@@H]2CCC(=O)NC2=O)C3=O)cc1)c1ccccc1, the growth was 61.1%.
CC/C(=C(\c1ccc(O)cc1)c1ccc(OCCNC)cc1)c1ccccc1 gave a growth of 97.3%.
With CC/C(=C(/c1ccc(O)cc1)c1ccc(OCCN(C)C(=O)COCCOCCNC(=O)Cc2ccc3c(c2)CN([C@@H]2CCC(=O)NC2=O)C3=O)cc1)c1ccccc1 the growth was 21.9%.
